# Test results from the supplement of paper PMC8728848.
# The full list was thinned out, with the strongest signals kept by preference.
# Experiments:
# Experiment in all cases: glycan array binding signal (z-score within array); higher = stronger binding
# Conditions in all cases: glycan notation: IUPAC condensed, linker removed
# [1] = biological target: Fuc(a1-2)Gal(b1-3)GlcNAc(b1-2)Man(a1-3)[Fuc(a1-2)Gal(b1-3)GlcNAc(b1-2)Man(a1-6)]Man(b1-4)GlcNAc(b1-4)[Fuc(a1-6)]GlcNAc
# How it was run: (§1)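 The binding signal is a Z-score computed within each array. Data were drawn from 3228 arrays in the Consortium for Functional Glycomics database, restricted to those with a known protein sequence. Scores were averaged over arrays of the same protein sequence at different concentrations or buffers, and over linkers, and negative values can be taken as non-binding.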
# [2] = biological target: Fuc(a1-2)Gal(b1-4)Fuc(a1-3)]GlcNAc(b1-2)Man(a1-3)[Fuc(a1-2)Gal(b1-4)[Fuc(a1-3)]GlcNAc(b1-2)Man(a1-6)]Man(b1-4)GlcNAc(b1-4)GlcNAc
# How it was run: as §1
# [3] = biological target: Fuc(a1-2)Gal(b1-4)Glc6S
# How it was run: as §1
# [4] = biological target: Fuc(a1-2)Gal(b1-4)GlcNAc
# How it was run: as §1
# [5] = biological target: Fuc(a1-2)Gal(b1-4)GlcNAc(b1-2)Man(a1-3)[Fuc(a1-2)Gal(b1-4)GlcNAc(b1-2)Man(a1-6)]Man(b1-4)GlcNAc(b1-4)[Fuc(a1-6)]GlcNAc
# How it was run: as §1
# [6] = biological target: Fuc(a1-2)Gal(b1-4)GlcNAc(b1-6)GalNAc
# How it was run: as §1
# [7] = biological target: Fuc(a1-2)Gal(b1-4)[Fuc(a1-3)]GlcNAc(b1-3)GalNAc
# How it was run: as §1
# [8] = biological target: Fuc(a1-2)Gal3S(b1-4)GlcNAc
# How it was run: as §1
# [9] = biological target: Fuc(a1-2)[Gal(a1-3)]Gal(b1-3)GlcNAc(b1-3)GalNAc
# How it was run: as §1
# [10] = biological target: Fuc(a1-2)[Gal(a1-3)]Gal(b1-4)GlcNAc(b1-2)Man(a1-3)[Fuc(a1-2)[Gal(a1-3)]Gal(b1-4)GlcNAc(b1-2)Man(a1-6)]Man(b1-4)GlcNAc(b1-4)[Fuc(a1-6)]GlcNAc
# How it was run: as §1
# [11] = biological target: Fuc(a1-2)[GalNAc(a1-3)]Gal(b1-3)GlcNAc(b1-2)Man(a1-3)[Fuc(a1-2)[GalNAc(a1-3)]Gal(b1-3)GlcNAc(b1-2)Man(a1-6)]Man(b1-4)GlcNAc(b1-4)[Fuc(a1-6)]GlcNAc
# How it was run: as §1
# [12] = biological target: Fuc(a1-2)[GalNAc(a1-3)]Gal(b1-4)GlcNAc(b1-2)Man(a1-3)[Fuc(a1-2)[GalNAc(a1-3)]Gal(b1-4)GlcNAc(b1-2)Man(a1-6)]Man(b1-4)GlcNAc(b1-4)[Fuc(a1-6)]GlcNAc
# How it was run: as §1
# [13] = biological target: Fuc(a1-2)[GalNAc(a1-3)]Gal(b1-4)GlcNAc(b1-3)Gal(b1-4)GlcNAc(b1-3)Gal(b1-4)GlcNAc
# How it was run: as §1
# [14] = biological target: Fuc(a1-2)[GalNAc(a1-3)]Gal(b1-4)[Fuc(a1-3)]GlcNAc(b1-3)GalNAc
# How it was run: as §1
# [15] = biological target: Fuc(a1-3)[Gal(b1-4)]GlcNAc(b1-2)Man(a1-3)[Fuc(a1-3)[Gal(b1-4)]GlcNAc(b1-2)Man(a1-6)]Man(b1-4)GlcNAc(b1-4)GlcNAc
# How it was run: as §1
# [16] = biological target: Fuc(a1-3)[GalNAc(b1-4)]GlcNAc6S
# How it was run: as §1
# [17] = biological target: Gal(a1-2)Gal
# How it was run: as §1
# [18] = biological target: Gal(a1-3)Gal(b1-4)[Fuc(a1-3)]GlcNAc
# How it was run: as §1
# [19] = biological target: Gal(b1-3)Gal
# How it was run: as §1
# [20] = biological target: Gal(b1-3)GalNAc(b1-3)Gal
# How it was run: as §1
# [21] = biological target: Gal(b1-3)GalNAc(b1-3)Gal(a1-4)Gal(b1-4)Glc
# How it was run: as §1
# [22] = biological target: Gal(b1-3)GlcNAc(a1-3)Gal(b1-4)GlcNAc
# How it was run: as §1
# [23] = biological target: Gal(b1-3)GlcNAc(b1-3)Gal(b1-4)GlcNAc(b1-2)[Gal(b1-3)GlcNAc(b1-3)Gal(b1-4)GlcNAc(b1-6)]Man(a1-6)[Gal(b1-3)GlcNAc(b1-3)Gal(b1-4)GlcNAc(b1-2)Man(a1-3)]Man(b1-4)GlcNAc(b1-4)[Fuc(a1-6)]GlcNAc
# How it was run: as §1
# [24] = biological target: Gal(b1-3)[Fuc(a1-4)]GlcNAc(b1-6)GalNAc
# How it was run: as §1
# [25] = biological target: Gal(b1-3)[Neu5Ac(a2-6)]GlcNAc(b1-4)Gal(b1-4)Glc
# How it was run: as §1
# [26] = biological target: Gal(b1-4)Glc
# How it was run: as §1
binder,measurement,setting,value
Epa8 (Candida glabrata) (protein) MGSSHHHHHHSSGLVPRGSHMASSRALSDYPLGCSPLLGTKLTPGLSMELYEYPLDNHGIGPHCWDPAYLNPEYPRTGFESHKLIGTAQNVMSLNFEHRTQDCHVEFSNLPASFNFPDQITLTNFTMLLYGYFKPKESGRYRFHMEADDLLLMNLGAGNAFDCCAHEATRNNLGDYIAYDIWAGTRKDVEVFLEKEVFYPLRLFFNNRDGRAALDFSYYLNGATEPGTDIPELLFSLPDGESCPAYI,glycan array binding signal (z-score),[1],0.141
same,glycan array binding signal (z-score),[2],4.2
same,glycan array binding signal (z-score),[3],0.004
same,glycan array binding signal (z-score),[4],-0.45
same,glycan array binding signal (z-score),[5],-0.33
same,glycan array binding signal (z-score),[6],0.724
same,glycan array binding signal (z-score),[7],2.63
same,glycan array binding signal (z-score),[8],-0.437
same,glycan array binding signal (z-score),[9],0.166
same,glycan array binding signal (z-score),[10],0.03
same,glycan array binding signal (z-score),[11],0.09
same,glycan array binding signal (z-score),[12],0.443
same,glycan array binding signal (z-score),[13],0.493
same,glycan array binding signal (z-score),[14],3.16
same,glycan array binding signal (z-score),[15],-0.093
same,glycan array binding signal (z-score),[16],-0.401
same,glycan array binding signal (z-score),[17],-0.54
same,glycan array binding signal (z-score),[18],-0.506
same,glycan array binding signal (z-score),[19],0.171
same,glycan array binding signal (z-score),[20],-0.026
same,glycan array binding signal (z-score),[21],0.394
same,glycan array binding signal (z-score),[22],1.57
same,glycan array binding signal (z-score),[23],2.13
same,glycan array binding signal (z-score),[24],2.52
same,glycan array binding signal (z-score),[25],-0.392
same,glycan array binding signal (z-score),[26],-1.15
